According to PubChem BioAssay AID485346 (Sanford-Burnham Center for Chemical Genomics, 2010):
The whole screen tested about 330,000 compounds, of which about 10,000 (3%) were called active. Shown is part of a subset that was picked to be rich in actives. A number with no mark means an inactive call.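 The calls were made as follows: active = inhibition of at least 50% at 8 µM in the primary screen; inactive = the rest.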

What follows are compounds tested against Protein Mdm4 (Homo sapiens) + E3 ubiquitin-protein ligase Mdm2 (Homo sapiens) (UniProt O15151+Q00987) (assay: disruptors of Mdm2/MdmX RING complex – cell-based, luminescence, split luciferase, SaOS-2, uHTS, primary screen (AID 485346)). Conditions: SaOS-2 split-luciferase Mdm2/MdmX complementation, at 8 µM, stronger effect = higher value.
Protein Mdm4 (Homo sapiens) + E3 ubiquitin-protein ligase Mdm2 (Homo sapiens), sequence (O15151 whole entry, looked up): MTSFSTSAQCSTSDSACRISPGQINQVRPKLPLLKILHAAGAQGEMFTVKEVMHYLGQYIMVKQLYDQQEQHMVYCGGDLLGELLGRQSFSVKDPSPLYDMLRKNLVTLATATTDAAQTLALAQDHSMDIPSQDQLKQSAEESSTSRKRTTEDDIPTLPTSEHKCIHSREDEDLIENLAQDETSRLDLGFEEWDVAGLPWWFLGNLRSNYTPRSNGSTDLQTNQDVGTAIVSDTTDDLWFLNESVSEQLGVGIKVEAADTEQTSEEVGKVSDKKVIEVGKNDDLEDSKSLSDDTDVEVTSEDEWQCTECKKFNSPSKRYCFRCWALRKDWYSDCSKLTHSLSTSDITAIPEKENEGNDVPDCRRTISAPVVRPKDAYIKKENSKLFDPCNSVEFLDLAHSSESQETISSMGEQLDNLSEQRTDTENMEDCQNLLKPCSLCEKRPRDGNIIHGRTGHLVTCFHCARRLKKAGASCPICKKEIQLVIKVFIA
Protein Mdm4 (Homo sapiens) + E3 ubiquitin-protein ligase Mdm2 (Homo sapiens), sequence (Q00987 whole entry, looked up): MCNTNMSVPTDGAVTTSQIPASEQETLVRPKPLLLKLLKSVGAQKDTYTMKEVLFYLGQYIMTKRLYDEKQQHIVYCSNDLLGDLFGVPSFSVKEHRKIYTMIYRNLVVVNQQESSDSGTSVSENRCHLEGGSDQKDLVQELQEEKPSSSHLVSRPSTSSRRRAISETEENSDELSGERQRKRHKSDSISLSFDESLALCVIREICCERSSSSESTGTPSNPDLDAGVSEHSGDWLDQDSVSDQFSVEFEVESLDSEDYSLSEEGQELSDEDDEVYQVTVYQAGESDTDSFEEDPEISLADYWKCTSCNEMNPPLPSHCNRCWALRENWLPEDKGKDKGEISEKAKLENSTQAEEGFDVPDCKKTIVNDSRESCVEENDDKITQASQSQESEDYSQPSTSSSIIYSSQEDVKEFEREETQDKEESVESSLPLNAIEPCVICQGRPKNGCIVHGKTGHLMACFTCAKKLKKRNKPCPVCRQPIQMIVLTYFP

Row | SMILES | inhibition
1 | COc1ccc(C(=O)NCc2nnc(SCC(=O)Nc3cccc(OC)c3)o2)cc1 | 20.2%
2 | COc1ccccc1-c1sc2ccccc2c1-c1ccc(Br)nc1 | 1.19%
3 | O=C(CCN1C(=O)/C(=C/c2cccs2)SC1=S)NNC(=O)c1cccc(O)c1 | -31.2%
4 | O=C(/C=C/c1ccc(Cl)cc1)Nc1ccc(Br)cn1 | 77.5% (active)
5 | O=C(CN1CCCSc2ccccc21)N1CCN(S(=O)(=O)c2ccccc2)CC1 | -4.66%
6 | COCCCNC(=S)NCCNc1nc2cc(C)c(C)cc2cc1C#N | -28.9%
7 | CCCCn1c(N)c(N(CCC(C)C)C(=O)COC(=O)c2ccc(CC)cc2)c(=O)[nH]c1=O | 5.72%
8 | Cc1ccccc1NC(=O)CN1C(=O)N/C(=C\c2cccn2-c2cccc(C(=O)O)c2)C1=O | 11.8%
9 | CCOc1ccc(CN2CCN(Cc3c[nH]c4ccccc34)CC2)cc1 | 20.2%
10 | CCCCCCC12CCC(C(=O)O)(CC1)CC2 | 11.2%
11 | Cc1occc1-c1nnc(SCC(=O)NC2(C#N)CCCC2)n1C | 22.7%
12 | C=CC[C@H](CC(=O)N(CCO)Cc1ccccc1)C(=O)N[C@@H](COC(=O)[C@@H](CC=C)Cc1ccc(F)cc1)Cc1ccccc1 | 67.8% (active)
13 | O=C(NCC1CCN(Cc2ccccc2Cl)CC1)Nc1cccc(Cl)c1 | 24.2%
14 | NC(=O)C1CCN(C(=O)c2ccc(-c3ccccc3)cc2)CC1 | 13.3%
15 | COc1ccc(/C=C/c2nnc(NC(=O)C(C)C)s2)cc1 | 18.7%
16 | CN(Cc1ccccc1)S(=O)(=O)c1nnc(NC(=O)c2ccccc2F)s1 | -3.09%
17 | CC[C@]1(C(=O)OC)[C@H]2C(=O)N(Cc3ccccc3)C(=O)[C@H]2[C@H]2CN=C(SCc3ccc(Cl)cc3)N21 | 99.6% (active)
18 | Nc1nnnn1CC(=O)N/N=C/c1ccc(-c2cccc(Cl)c2)o1 | 0.676%
19 | Cc1[nH]n(-c2ccc([N+](=O)[O-])cc2)c(=O)c1C=NCCN1CCN(C(=O)c2ccccc2F)CC1 | -5.19%
20 | C=CCNCCCCOc1ccccc1 | -9.48%
21 | O=C(Nc1ccc2ccccc2c1)Nc1ccc2snnc2c1 | 88.1% (active)
22 | O=C(NCC1CCCO1)c1cc2c([nH]c3ccccc32)c(-c2ccc(F)cc2)n1 (configuration not stated) | 69.3% (active)
23 | Cc1csc(NC(=O)C2CCN(S(=O)(=O)c3ccccc3)CC2)n1 | -1.69%
24 | Cc1nc2ccccc2nc(=O)c1NNc1ccc([N+](=O)[O-])cc1 | -2.46%
25 | CCCn1c2ccccc2c2cnn(CC(=O)NCCCN3CCCCC3CC)c(=O)c21 (configuration not stated) | 24%
26 | Cn1nc(C(=O)OCC(=O)N(Cc2ccccc2)C(C)(C)C)c2ccccc2c1=O | 14.1%

Row | SMILES | inhibition
27 | C=CCC[C@H](Cc1ccc(F)cc1)C(=O)OC[C@H](C)NC(=O)[C@H](CC=C)CC(=O)N(CCO)Cc1ccccc1 | -2.85%
28 | O=C(Cc1ccc2c(c1)CCCC2)Nc1ccccc1Cl | -28.4%
29 | CCCCCCCCCCOC(=O)Cn1c(COc2cccc(OC)c2)[n+](C)c2ccccc21 | 61.7% (active)
30 | N#Cc1nc(-c2cccc3ccccc23)oc1N | 23%
31 | O=C(/C=C/c1ccc(OCc2c(F)cccc2Cl)cc1)N1CCOCC1 | 88.9% (active)
32 | CCCc1cc(=O)[nH]c(SCC(=O)OCc2ccccc2)n1 | 18.4%
33 | CC(C)(C)C(=O)NC1CC2CCCC(C1)N2C(=O)Nc1ccccc1F (configuration not stated) | -1.01%
34 | Cc1cc(C)nc(S/C=C/C(=O)c2ccccc2)n1 | 65.8% (active)
35 | O=C(CN1C(=O)C2C3CCC(C3)C2C1=O)Oc1ccc2ccccc2c1 (configuration not stated) | 12%
36 | Cc1cc(C)c2nc(-c3cccnc3)cc(C(=O)Nc3ccc(S(=O)(=O)Nc4onc(C)c4C)cc3)c2c1 | -28.5%
37 | Cc1ccc(C)c(N2CCN(C(=O)CCCCn3c(=O)[nH]c4ccccc4c3=O)CC2)c1 | 8.89%
38 | O=C1CSC(c2ccc(Cl)cc2)N1 (configuration not stated) | -16.7%
39 | COc1ccc(S(=O)(=O)N2CCCC2CNC(=O)C(=O)NC2CC2)cc1 (configuration not stated) | 5.26%
40 | CC(C(=O)N1CCN(c2ccccc2F)CC1)c1ccc([N+](=O)[O-])cc1 (configuration not stated) | -3.99%
41 | NC(=O)c1cc2ccccc2o/c1=N/NC(=O)c1cccc(F)c1 | 1.22%
42 | CCOc1cc(-c2cc(-c3ccc(OC)cc3)nc(N)c2C#N)ccc1O | 14.7%
43 | CCN(CC(=O)Nc1c(F)cccc1F)C(=O)c1ccc(-c2ccccc2)cc1 | -3.86%
44 | O=C(NNC1CC(=O)N(c2cccc(Cl)c2)C1=O)c1cccnc1 (configuration not stated) | 14.9%
45 | CCC(NC(=O)c1cc(COc2ccc(F)c(F)c2)on1)c1ccncc1 (configuration not stated) | 5.8%
46 | O=C(CCc1ccccc1)Nc1ccc(NC(=O)C2CCCCC2)nc1 | 11%
47 | COc1cc(/C=N/NC(=O)Nc2ccccc2)ccc1OCCOc1ccccc1C | 63.8% (active)
48 | OCC[C@H]1C[C@@H](O)[C@H](O)[C@]2(OCCCc3ccccc32)O1 | 8.75%
49 | CC(C)(C)n1nc(Cc2cccc3ccccc23)c(C#N)c1N | -12%
50 | COc1cc(NC(=O)c2ccccc2NS(=O)(=O)c2ccc(Cl)s2)cc(OC)c1 | 85.1% (active)
51 | O=C(Nc1cc(C(F)(F)F)ccc1Cl)C(=O)N1CCCCC1 | 4.88%
52 | O=C(COc1ccccc1[N+](=O)[O-])N/N=C/c1ccc[nH]1 | 3.97%
